Data as given in PubChem BioAssay (EPA / NIEHS).
Results filed as inconclusive are left out. Active and inactive are the calls of the source. The calls were made as follows, unless noted: active = hit-call score of the fitted dose curve at least 0.9, where 1 is the maximum; inactive = score below 0.9.

Key:
[1] = biological target: Retinoic acid receptor RXR-alpha (Homo sapiens) (UniProt P19793); test: ATG_RXRa_TRANS: Attagene TRANS-FACTORIAL HepG2 Assay for human Retinoid X Receptor alpha (RXRa) (AID 2283012; active = hit-call score of the fitted dose curve at least 0.9, where 1 is the maximum)
Method in brief: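 Transient transfection of human HepG2 with multiple GAL4-UAS reporter constructs; 24 h compound exposure; total RNA isolated, reverse-transcribed, PCR-amplified, 6-FAM labelled, HpaI-cut, resolved by capillary electrophoresis. Positive-direction fit versus DMSO.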

[2] = read-out: E-selectin (Homo sapiens) (UniProt P16581); test: BSK_3C_Eselectin: BioMAP Diversity Plus: 3C Assay for Eselectin Biomarker Activity (AID 2283015); settings: primary human endothelial cells (HUVEC); actives raise or lower the signal;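 as to outcome: cell surface E-selectin protein quantified by ELISA 24 h after dosing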
Method in brief: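 Primary human umbilical vein endothelial cells (3C system) were dosed with chemical and cell-surface E-selectin measured by ELISA 24 h later. Bidirectional curve fitting used DMSO as negative control and baseline.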

[3] = read-out: Interleukin-1 alpha (IL1a), IL1A (gene 3552); test: BSK_BE3C_IL1a: BioMAP Diversity Plus: BE3C Assay for Interleukin-1 alpha (IL1a) Biomarker Activity (AID 2283016); settings: primary human bronchial epithelial cells; actives raise or lower the signal
Method in brief: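 BE3C primary human bronchial epithelium; cpd 24 h; IL-1a by ELISA; bidirectional fit vs DMSO; parallel SRB (0.1% SRB, 10% TCA fix, 560 nm) for cytotoxicity.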

[4] = read-out: Monocyte Chemoattractant Protein-1 (MCP1), CCL2 (gene 6347); test: BSK_3C_MCP1: BioMAP Diversity Plus: 3C Assay for Monocyte Chemoattractant Protein-1 (MCP1) Biomarker Activity (AID 2283017); settings: primary human endothelial cells (HUVEC); actives raise or lower the signal
Method in brief: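 Primary human umbilical vein endothelial cells (3C system) were exposed to test chemical for 24 h, after which MCP-1 was quantified by ELISA. Activity was fitted bidirectionally against DMSO as negative control and baseline.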

[5] = read-out: Monocyte Chemoattractant Protein-1 (MCP1), CCL2 (gene 6347); test: BSK_4H_MCP1: BioMAP Diversity Plus: 4H Assay for Monocyte Chemoattractant Protein-1 (MCP1) Biomarker Activity (AID 2283018); settings: primary human endothelial cells (HUVEC); actives raise or lower the signal
Method in brief: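 ELISA read-out of MCP-1 from human vascular endothelial primary cells taken at 24 hours after compound exposure. Activity was fitted in both directions relative to DMSO, which served as negative control.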

[6] = read-out: Human Leukocyte Antigen - DR isotype (HLADR), HLA-DRA (gene 3122); test: BSK_3C_HLADR: BioMAP Diversity Plus: 3C Assay for Human Leukocyte Antigen - DR isotype (HLADR) Biomarker Activity (AID 2283019); settings: primary human endothelial cells (HUVEC); actives raise or lower the signal;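 as to outcome: ELISA of cell-surface HLA-DR on HUVEC 24 h after dosing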
Method in brief: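 Primary human umbilical vein endothelial cells (3C system) were dosed with compound and cell-surface HLA-DR was quantified by ELISA at 24 h. Activity was fitted bidirectionally against DMSO as negative control and baseline.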

[7] = read-out: Interleukin-8 (IL8), CXCL8 (gene 3576); test: BSK_3C_IL8: BioMAP Diversity Plus: 3C Assay for Interleukin-8 (IL8) Biomarker Activity (AID 2283020); settings: primary human endothelial cells (HUVEC); actives raise or lower the signal
Method in brief: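 ELISA read-out of IL-8 from human umbilical vein endothelium, measured 24 h after chemical dosing. Activity is expressed relative to DMSO negative control, with both increases and decreases fitted.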

[8] = read-out: Monokine induced gamma interferon (MIG), CXCL9 (gene 4283); test: BSK_3C_MIG: BioMAP Diversity Plus: 3C Assay for Monokine induced gamma interferon (MIG) Biomarker Activity (AID 2283021); settings: primary human endothelial cells (HUVEC); actives raise or lower the signal;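 as to AC50: MIG protein level measured by immunoassay in the treated endothelial cultures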
Method in brief: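 Read-out is ELISA detection of MIG on human umbilical vein endothelial cells, taken 24 h after dosing. Gain or loss of signal was scored relative to DMSO controls using bidirectional curve fitting.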

[9] = biological target: human Vitamin D Receptor (VDR), VDR (gene 7421) (UniProt P11473); test: ATG_VDR_TRANS: Attagene TRANS-FACTORIAL HepG2 Assay for human Vitamin D Receptor (VDR) (AID 2283022; active = hit-call score of the fitted dose curve at least 0.9, where 1 is the maximum)
Method in brief: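 HepG2 cells were transiently transfected with multiple GAL4-UAS reporter units, so signal reflects exogenous chimeric receptor-Gal4 activity. After 24 h compound exposure, reporter mRNA was measured by RT-PCR, fluorescent labelling and capillary electrophoresis, fitted for gain of signal versus DMSO.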

[10] = read-out: Matrix Metallopeptidase 1 (MMP1), MMP1 (gene 4312); test: BSK_BE3C_MMP1: BioMAP Diversity Plus: BE3C Assay for Matrix Metallopeptidase 1 (MMP1) Biomarker Activity (AID 2283024); settings: primary human bronchial epithelial cells; actives raise or lower the signal
Method in brief: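 Human bronchial epithelial cells (BE3C system) exposed to compound for 24 h; MMP1 then quantified by ELISA. Activity was fitted in both directions relative to DMSO.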

[11] = read-out: Pselectin, SELP (gene 6403); test: BSK_4H_Pselectin: BioMAP Diversity Plus: 4H Assay for Pselectin Biomarker Activity (AID 2283026); settings: primary human endothelial cells (HUVEC); actives raise or lower the signal
Method in brief: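 ELISA read-out of P-selectin on human umbilical vein endothelium after 24 h of dosing. Values derive from bidirectional fitting relative to DMSO. Parallel SRB protein staining flagged overt cytotoxicity.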

[12] = BSK_4H_SRB: Viability Assessment in the BioMAP Diversity Plus: 4H Assay (AID 2283027); settings: primary human endothelial cells (HUVEC);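 also: cells exposed to compound for 24 h before staining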;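 as to AC50: curves fitted both ways versus DMSO so AC50 may be loss or gain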
Method in brief: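 Human umbilical vein endothelial cells, 24 h after chemical dosing; total protein measured by 0.1% sulforhodamine B staining after 10% TCA fixation, read at 560 nm. Bidirectional fitting against DMSO.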

[13] = BSK_BE3C_SRB: Viability Assessment in the BioMAP Diversity Plus: BE3C Assay (AID 2283028); settings: primary human bronchial epithelial cells;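 as to AC50: fitted both ways so AC50 may mark signal gain or loss versus DMSO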
Method in brief: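 Human primary bronchial epithelial cells were exposed to test chemicals for 24 h. Total protein in parallel cultures was then measured by staining with 0.1% sulforhodamine B after 10% TCA fixation, with absorbance read at 560 nm. Activity was fitted bidirectionally against DMSO.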

[14] = read-out: Thrombomodulin, THBD (gene 7056); test: BSK_3C_Thrombomodulin: BioMAP Diversity Plus: 3C Assay for Thrombomodulin Biomarker Activity (AID 2283029); settings: primary human endothelial cells (HUVEC); actives raise or lower the signal
Method in brief: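 Read-out is ELISA of thrombomodulin on human umbilical vein endothelium 24 h after chemical dosing. Gain or loss of signal is scored relative to DMSO. Overt cytotoxicity is checked in parallel cultures by sulforhodamine B staining.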

[15] = read-out: Urokinase-type plasminogen activator receptor (uPAR), PLAUR (gene 5329); test: BSK_4H_uPAR: BioMAP Diversity Plus: 4H Assay for Urokinase-type plasminogen activator receptor (uPAR) Biomarker Activity (AID 2283030); settings: primary human endothelial cells (HUVEC); actives raise or lower the signal
Method in brief: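 Primary human umbilical vein endothelial cells were exposed to chemical for 24 h before cell-surface uPAR was quantified by ELISA. Activity was fitted bidirectionally against the DMSO negative control baseline.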

[16] = read-out: Vascular endothelial growth factor receptor 2 (Homo sapiens) (UniProt P35968); test: BSK_4H_VEGFRII: BioMAP Diversity Plus: 4H Assay for Vascular endothelial growth factor receptor 2 (VEGFR2) Biomarker Activity (AID 2283031); settings: primary human endothelial cells (HUVEC); actives raise or lower the signal
Method in brief: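 Primary human umbilical vein endothelial cells in the BioMAP 4H system were dosed with test chemical, and 24 h later VEGFRII was measured by ELISA. Activity was fitted bidirectionally against DMSO as negative control and baseline.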

[17] = BSK_3C_SRB: Viability Assessment in the BioMAP Diversity Plus: 3C Assay (AID 2283023); settings: primary human endothelial cells (HUVEC);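 also: fitted both ways against DMSO so a hit may be signal rise or drop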
Method in brief: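 Primary human umbilical vein endothelial cells in the 3C system were read 24 h after compound dosing. Total protein was stained with 0.1% sulforhodamine B after 10% TCA fixation and read at 560 nm, with bidirectional fitting against DMSO as baseline.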

[18] = BSK_3C_Vis: BioMAP Diversity Plus: 3C Assay for Morphology Visualization (AID 2283025); settings: primary human endothelial cells (HUVEC);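 also: fitted both ways so gain or loss versus DMSO counts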
Method in brief: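 Chemicals were added to primary human umbilical vein endothelium, cells were incubated 24 h, and morphology was then visualized by light microscopy. Gain or loss of signal was fitted bidirectionally relative to DMSO.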

[19] = biological target: human Retinoid X Receptor beta (RXRb), RXRB (gene 6257) (UniProt P28702); test: ATG_RXRb_TRANS: Attagene TRANS-FACTORIAL HepG2 Assay for human Retinoid X Receptor beta (RXRb) (AID 2283013; active = hit-call score of the fitted dose curve at least 0.9, where 1 is the maximum)
Method in brief: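 Transfect HepG2 with GAL4-UAS multi-reporter constructs (chimeric NR-Gal4, TRANS format); dose compound 24 h; isolate RNA, RT-PCR, FAM primer extension, HpaI digest; quantify by capillary electrophoresis; positive direction vs DMSO.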

[20] = biological target: human Thyroid Receptor alpha (THRa1), THRA (gene 7067) (UniProt P10827); test: ATG_THRa1_TRANS: Attagene TRANS-FACTORIAL HepG2 Assay for human Thyroid Receptor alpha (THRa1) (AID 2283014; active = hit-call score of the fitted dose curve at least 0.9, where 1 is the maximum)
Method in brief: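 HepG2 cells transiently transfected with multiplexed GAL4-UAS reporter units for exogenous chimeric THRa1-Gal4; reporter mRNA measured 24 h after dosing by RT-PCR, 6-FAM labelling, HpaI digestion and capillary electrophoresis. Gain-of-signal fitted versus DMSO baseline.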

Retinoic acid receptor RXR-alpha (Homo sapiens), sequence (P19793 whole entry, looked up, the tested form may be a part): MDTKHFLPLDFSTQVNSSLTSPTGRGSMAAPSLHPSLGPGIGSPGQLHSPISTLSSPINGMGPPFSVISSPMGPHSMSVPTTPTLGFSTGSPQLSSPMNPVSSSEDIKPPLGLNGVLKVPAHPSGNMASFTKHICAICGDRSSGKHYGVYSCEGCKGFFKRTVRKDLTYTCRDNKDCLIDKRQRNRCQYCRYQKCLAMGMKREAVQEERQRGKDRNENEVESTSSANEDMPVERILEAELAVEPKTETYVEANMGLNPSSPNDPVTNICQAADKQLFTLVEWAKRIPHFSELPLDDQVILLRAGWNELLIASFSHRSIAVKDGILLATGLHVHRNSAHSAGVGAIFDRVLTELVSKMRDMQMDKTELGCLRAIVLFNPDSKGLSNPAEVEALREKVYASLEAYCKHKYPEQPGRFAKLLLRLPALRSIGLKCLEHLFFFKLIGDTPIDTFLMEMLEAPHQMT
human Vitamin D Receptor (VDR), VDR (gene 7421), sequence (P11473 whole entry, looked up, the tested form may be a part): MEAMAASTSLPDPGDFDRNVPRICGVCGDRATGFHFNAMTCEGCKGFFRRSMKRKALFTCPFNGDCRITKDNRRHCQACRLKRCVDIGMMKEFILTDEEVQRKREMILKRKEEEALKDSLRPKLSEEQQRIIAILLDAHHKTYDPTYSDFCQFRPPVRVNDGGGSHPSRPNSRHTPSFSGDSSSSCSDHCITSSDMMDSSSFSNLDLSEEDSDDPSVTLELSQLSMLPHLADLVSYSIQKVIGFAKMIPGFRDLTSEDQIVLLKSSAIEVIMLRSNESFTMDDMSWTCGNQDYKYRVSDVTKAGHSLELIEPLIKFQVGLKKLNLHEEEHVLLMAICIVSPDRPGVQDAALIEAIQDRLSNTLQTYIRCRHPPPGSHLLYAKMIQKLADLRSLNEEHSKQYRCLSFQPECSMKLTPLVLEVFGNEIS
human Thyroid Receptor alpha (THRa1), THRA (gene 7067), sequence (P10827 whole entry, looked up, the tested form may be a part): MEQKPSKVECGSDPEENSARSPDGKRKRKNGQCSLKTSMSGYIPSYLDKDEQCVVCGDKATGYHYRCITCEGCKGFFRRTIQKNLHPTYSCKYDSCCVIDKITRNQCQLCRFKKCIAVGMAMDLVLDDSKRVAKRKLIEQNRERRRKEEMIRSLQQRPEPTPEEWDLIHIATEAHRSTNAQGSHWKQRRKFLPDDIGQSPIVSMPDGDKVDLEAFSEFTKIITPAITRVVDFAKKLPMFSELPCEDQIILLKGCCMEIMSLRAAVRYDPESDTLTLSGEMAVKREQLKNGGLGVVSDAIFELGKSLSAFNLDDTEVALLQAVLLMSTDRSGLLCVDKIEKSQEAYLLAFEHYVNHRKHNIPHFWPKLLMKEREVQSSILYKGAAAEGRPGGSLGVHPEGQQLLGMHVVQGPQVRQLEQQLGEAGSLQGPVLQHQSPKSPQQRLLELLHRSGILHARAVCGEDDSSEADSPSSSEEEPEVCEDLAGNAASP
E-selectin (Homo sapiens), sequence (P16581 whole entry, looked up): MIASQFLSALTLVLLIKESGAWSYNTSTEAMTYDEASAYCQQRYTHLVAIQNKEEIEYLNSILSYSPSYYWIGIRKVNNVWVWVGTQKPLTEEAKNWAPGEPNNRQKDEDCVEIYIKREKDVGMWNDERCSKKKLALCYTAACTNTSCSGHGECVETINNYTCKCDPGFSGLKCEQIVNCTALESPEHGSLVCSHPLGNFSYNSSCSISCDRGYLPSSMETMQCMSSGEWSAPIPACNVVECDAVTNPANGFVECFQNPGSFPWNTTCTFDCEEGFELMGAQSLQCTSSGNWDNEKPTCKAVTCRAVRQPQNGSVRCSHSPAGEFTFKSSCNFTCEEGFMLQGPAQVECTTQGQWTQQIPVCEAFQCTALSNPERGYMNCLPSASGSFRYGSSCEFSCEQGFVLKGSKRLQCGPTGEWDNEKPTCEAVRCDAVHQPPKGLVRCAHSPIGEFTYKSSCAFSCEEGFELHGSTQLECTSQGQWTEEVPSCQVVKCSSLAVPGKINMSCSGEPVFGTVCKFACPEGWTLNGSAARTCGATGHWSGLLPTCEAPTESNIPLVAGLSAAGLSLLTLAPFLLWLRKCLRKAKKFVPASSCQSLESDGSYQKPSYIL
human Retinoid X Receptor beta (RXRb), RXRB (gene 6257), sequence (P28702 whole entry, looked up, the tested form may be a part): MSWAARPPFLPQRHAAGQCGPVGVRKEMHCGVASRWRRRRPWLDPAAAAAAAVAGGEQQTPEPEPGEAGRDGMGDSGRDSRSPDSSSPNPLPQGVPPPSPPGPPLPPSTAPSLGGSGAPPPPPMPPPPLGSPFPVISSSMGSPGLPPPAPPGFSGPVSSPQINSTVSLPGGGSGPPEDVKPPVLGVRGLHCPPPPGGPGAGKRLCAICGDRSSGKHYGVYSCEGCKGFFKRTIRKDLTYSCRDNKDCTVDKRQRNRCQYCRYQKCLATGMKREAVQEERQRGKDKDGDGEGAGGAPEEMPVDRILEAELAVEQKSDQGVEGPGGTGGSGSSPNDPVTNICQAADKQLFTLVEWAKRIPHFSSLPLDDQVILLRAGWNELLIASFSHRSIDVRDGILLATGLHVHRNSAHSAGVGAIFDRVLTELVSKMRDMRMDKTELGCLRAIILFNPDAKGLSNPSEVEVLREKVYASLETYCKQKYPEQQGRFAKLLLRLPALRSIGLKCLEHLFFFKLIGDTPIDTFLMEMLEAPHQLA

## CN(C)CCCN1c2ccccc2Sc2ccc(Cl)cc21
[1]
  outcome: inactive
[2]
  AC50: 33 µM (active)
[3]
  AC50: 31.1 µM (active)
[4]
  AC50: 30.4 µM (active)
[5]
  AC50: 4.5 µM (active)
[6]
  AC50: 29.1 µM (active)
[7]
  AC50: 20 µM (active)
[8]
  AC50: 32.2 µM (active)
[9]
  outcome: inactive
[10]
  AC50: 32.9 µM (active)
[11]
  AC50: 35.9 µM (active)
[12]
  AC50: 26 µM (active)
[13]
  AC50: 39 µM (active)
[14]
  outcome: inactive
[15]
  AC50: 12.2 µM (active)
[16]
  outcome: inactive

## CCc1cc(C2=C(C(=O)O)N(c3ccccc3C(F)(F)F)S(=O)(=O)c3ccccc32)cc2c1OCO2
[1]
  outcome: inactive
[2]
  outcome: inactive
[3]
  outcome: inactive
[4]
  outcome: inactive
[5]
  outcome: inactive
[6]
  AC50: 24.8 µM (active)
[7]
  outcome: inactive
[8]
  outcome: inactive
[9]
  outcome: inactive
[17]
  outcome: inactive
[10]
  AC50: 10.8 µM (active)
[18]
  outcome: inactive
[11]
  outcome: inactive
[12]
  outcome: inactive
[13]
  outcome: inactive
[14]
  AC50: 10.2 µM (active)
[15]
  outcome: inactive
[16]
  outcome: inactive

## N[C@@H](Cc1c[nH]c2ccccc12)C(=O)O
[19]
  outcome: inactive
[20]
  outcome: inactive
[2]
  outcome: inactive
[3]
  outcome: inactive
[4]
  outcome: inactive
[5]
  outcome: inactive
[6]
  outcome: inactive
[7]
  outcome: inactive
[8]
  outcome: inactive
[17]
  outcome: inactive
[10]
  outcome: inactive
[18]
  outcome: inactive
[11]
  outcome: inactive
[12]
  outcome: inactive
[13]
  outcome: inactive
[14]
  outcome: inactive
[15]
  outcome: inactive
[16]
  outcome: inactive

## CCCCCCCC(=O)OC
[19]
  outcome: inactive
[20]
  outcome: inactive
[2]
  outcome: inactive
[3]
  outcome: inactive
[4]
  outcome: inactive
[5]
  outcome: inactive
[6]
  outcome: inactive
[7]
  outcome: inactive
[8]
  outcome: inactive
[9]
  outcome: inactive
[17]
  outcome: inactive
[10]
  outcome: inactive
[18]
  outcome: inactive
[11]
  outcome: inactive
[12]
  outcome: inactive
[13]
  outcome: inactive
[14]
  outcome: inactive
[16]
  outcome: inactive

## COC(=O)CCCC(=O)OC
[1]
  outcome: inactive
[2]
  outcome: inactive
[3]
  outcome: inactive
[4]
  outcome: inactive
[5]
  outcome: inactive
[6]
  outcome: inactive
[7]
  outcome: inactive
[8]
  outcome: inactive
[9]
  outcome: inactive
[17]
  outcome: inactive
[10]
  outcome: inactive
[18]
  outcome: inactive
[11]
  outcome: inactive
[12]
  outcome: inactive
[13]
  outcome: inactive
[14]
  outcome: inactive
[15]
  outcome: inactive
[16]
  outcome: inactive

## CC(=O)OCC(COC(C)=O)OC(C)=O
[1]
  outcome: inactive
[20]
  outcome: inactive
[2]
  outcome: inactive
[3]
  outcome: inactive
[4]
  outcome: inactive
[5]
  outcome: inactive
[6]
  outcome: inactive
[7]
  outcome: inactive
[8]
  outcome: inactive
[9]
  outcome: inactive
[17]
  outcome: inactive
[10]
  outcome: inactive
[18]
  outcome: inactive
[11]
  outcome: inactive
[12]
  outcome: inactive
[13]
  outcome: inactive
[14]
  outcome: inactive
[16]
  outcome: inactive

## O=C1NC(=O)C(c2ccccc2)(c2ccccc2)N1
[1]
  outcome: inactive
[2]
  outcome: inactive
[3]
  outcome: inactive
[4]
  outcome: inactive
[5]
  outcome: inactive
[6]
  outcome: inactive
[7]
  outcome: inactive
[8]
  outcome: inactive
[17]
  outcome: inactive
[18]
  outcome: inactive
[11]
  outcome: inactive
[12]
  outcome: inactive
[13]
  outcome: inactive
[14]
  outcome: inactive
[16]
  outcome: inactive
